Test results published in PubChem BioAssay (NCI).
Compounds without any hit were thinned out: in the full panel of roughly 83,000, 20% have a hit.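 In brief: 96-well plates, 48 h treatment, single concentration, percent growth endpoint.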 Activity calls are given as the source filed them. How the source made its calls: active means growth percent below 10; inactive means the rest.

Tests used:
Experiment in all cases: NCI-60 one-dose screen, 48 h (100 = growth as untreated, 0 = no growth, -100 = all killed)
Settings in all cases: 10 µM
[1] = system: DU-145 prostate
[2] = system: K-562 leukemia
[3] = system: MALME-3M melanoma
[4] = system: MDA-MB-231 breast
[5] = system: RXF 393 renal
[6] = system: SF-268 CNS
[7] = system: SF-295 CNS
[8] = system: SF-539 CNS
[9] = system: UACC-257 melanoma
[10] = system: M14 melanoma
[11] = system: HCT-15 colon
[12] = system: HT29 colon
[13] = system: SNB-75 CNS
[14] = system: SNB-19 CNS
[15] = system: U251 CNS
[16] = system: PC-3 prostate
[17] = system: SK-MEL-5 melanoma
[18] = system: UACC-62 melanoma
[19] = system: LOX IMVI melanoma
[20] = system: SK-MEL-28 melanoma

Measured: growth

O=C1c2ccccc2C(=O)c2c1ccc(C(Br)Br)c2[N+](=O)[O-]
active: [2] -7.68% | [3] -17.5% | [4] -21.4% | [15] 9.58% | [19] -65.3%
inactive: [1] 59.4% | [5] 48.6% | [6] 19.1% | [7] 92.8% | [8] 90.2% | [9] 95.2% | [10] 36.6% | [11] 38.3% | [12] 46.1% | [13] 109% | [14] 60.9% | [16] 19.2% | [17] 60.8% | [18] 27.6% | [20] 102%

O=C(N/N=C/c1ccc(Cl)cc1)c1ccc(Cc2n[nH]c(=O)c3cccnc23)cc1
inactive: [1] 112% | [2] 106% | [3] 93.2% | [4] 102% | [5] 91.2% | [6] 98.6% | [7] 101% | [8] 89.7% | [9] 97.1% | [10] 99.6% | [11] 97.1% | [12] 99.3% | [13] 84.5% | [14] 89% | [15] 103% | [16] 95.4% | [17] 100% | [18] 94.2% | [19] 100% | [20] 104%

CN(C)CCOc1cccc(NC2=C(Cl)C(=O)C(Nc3cccc(OCCN(C)C)c3)=C(Cl)C2=O)c1
inactive: [7] 66.5% | [13] 84%
active: [1] -100% | [2] -30.7% | [3] -74.8% | [4] -75.2% | [5] -76.5% | [6] -50% | [8] -86.4% | [9] -97.3% | [10] -74% | [11] -78.6% | [12] -80% | [14] 6.1% | [15] -93.2% | [16] 5.48% | [17] -95.2% | [18] -82.2% | [19] -81.5% | [20] -63.9%

CS(=O)(=O)c1nccc(-c2c(-c3cccc(OCCN4CCOCC4)c3)nc3sccn23)n1
inactive: [1] 91.9% | [2] 91.5% | [3] 105% | [4] 67.9% | [5] 89.2% | [6] 107% | [7] 104% | [8] 81.3% | [9] 110% | [10] 113% | [11] 81.8% | [12] 66.9% | [13] 75.9% | [14] 82.5% | [15] 86.6% | [16] 77.9% | [17] 84.5% | [18] 89.1% | [19] 91.3% | [20] 99.3%

COc1ccc(C2=Cn3c(CCC(=O)c4nc5ccccc5[nH]4)nnc3SC2)cc1
inactive: [1] 97.7% | [3] 102% | [4] 92.2% | [5] 112% | [6] 107% | [7] 83.7% | [8] 92% | [9] 107% | [10] 111% | [11] 104% | [12] 58.2% | [13] 110% | [14] 113% | [15] 94.1% | [16] 84.2% | [17] 87.7% | [18] 106% | [19] 83.7% | [20] 111%
active: [2] 3.14%

COc1ccc2c(c1)C(=O)/C(=C/c1ccc([N+](=O)[O-])o1)O2
active: [1] -85% | [2] -34.8% | [3] -77.8% | [4] -76.9% | [5] -78.3% | [6] -72.7% | [7] 3.29% | [8] -49.8% | [9] -85.6% | [10] -64.2% | [11] -48.5% | [12] -63% | [13] 9.47% | [15] -55.1% | [17] -91.3% | [18] -89% | [19] -77.4% | [20] -71.1%
inactive: [14] 19.9% | [16] 58.9%

OCC1OC2C(NC(=S)N2c2ccccc2)C(O)C1O (stereo not given)
inactive: [1] 107% | [2] 108% | [3] 131% | [4] 99.8% | [5] 108% | [6] 96.8% | [7] 99.8% | [8] 102% | [9] 102% | [10] 120% | [11] 99.2% | [12] 101% | [13] 99.6% | [14] 91.9% | [15] 97.5% | [16] 96% | [17] 98.5% | [18] 98.7% | [19] 100% | [20] 105%

N#Cc1ccc(C(=O)CSc2nccc(Nc3ccc(C(=O)O)cc3)n2)cc1
inactive: [1] 110% | [2] 106% | [3] 106% | [4] 107% | [5] 97.4% | [6] 102% | [7] 97.4% | [8] 97.9% | [9] 110% | [10] 110% | [11] 106% | [12] 104% | [13] 106% | [14] 99% | [15] 106% | [16] 99.5% | [17] 99.1% | [18] 103% | [19] 101% | [20] 110%

COc1cc(NC(=O)Nc2cnc(Nc3ccc(N4CCOCC4)cc3)nc2Oc2cccc(OC)c2)cc(OC)c1
active: [3] 8.57% | [5] -32.5% | [8] -68.4% | [13] 9.13% | [17] -19.9%
inactive: [1] 36.9% | [2] 55.4% | [4] 16.9% | [6] 50% | [7] 34.6% | [9] 48% | [10] 45.2% | [11] 81.9% | [12] 37.2% | [14] 66.6% | [15] 22% | [16] 47.5% | [18] 22.8% | [19] 33.3% | [20] 32.2%

COc1cc(OC)c2c(=O)c(O)c(-c3ccccc3)oc2c1
inactive: [1] 70.7% | [2] 70.6% | [3] 101% | [4] 67.9% | [5] 67.6% | [6] 66.4% | [7] 98.3% | [8] 79.7% | [9] 84.2% | [10] 73.2% | [11] 51.7% | [12] 99.6% | [13] 76% | [14] 62.4% | [15] 47.1% | [16] 67.1% | [17] 72.4% | [18] 72.1% | [19] 59.1% | [20] 95.8%

COc1ccc(-c2cc(-c3ccccc3)nc(SCCCCCCC(=O)NO)n2)cc1
inactive: [1] 60% | [2] 26.7% | [3] 20.3% | [4] 68.9% | [5] 22.1% | [6] 97.4% | [7] 67.4% | [8] 73.2% | [9] 49.5% | [10] 48.2% | [11] 44.3% | [12] 27% | [13] 24.8% | [14] 60.6% | [15] 51.5% | [16] 58.8% | [17] 13.1% | [18] 24.8% | [19] 13.1% | [20] 67.9%

COc1ccc(-c2nnc(SCC(=O)Nc3ccc(C(=O)/C=C/c4ccccc4)cc3)n2-c2ccccc2)cc1OC
inactive: [1] 50.4% | [2] 37.2% | [3] 36.4% | [4] 73.4% | [5] 72.4% | [6] 84.8% | [7] 106% | [9] 72.4% | [10] 57.7% | [11] 86.5% | [12] 60.3% | [13] 84.2% | [14] 83.3% | [15] 79.5% | [16] 69.5% | [17] 83.1% | [18] 81.1% | [19] 32.5% | [20] 89.3%
active: [8] 0.289%

CCOC(=O)c1cocc1C(=O)O
inactive: [1] 113% | [2] 92.6% | [3] 106% | [4] 118% | [5] 114% | [6] 108% | [7] 101% | [8] 107% | [9] 103% | [10] 103% | [11] 103% | [12] 110% | [13] 83.3% | [14] 107% | [15] 103% | [16] 112% | [17] 104% | [18] 116% | [19] 103% | [20] 104%

N#CC1=C(N)Oc2cc(N)ccc2C1c1cccnc1 (stereo not given)
inactive: [1] 104% | [2] 83.3% | [3] 98.6% | [4] 101% | [5] 108% | [6] 93.4% | [7] 99.7% | [8] 96.1% | [9] 109% | [10] 87.3% | [11] 95.6% | [12] 93.8% | [13] 79.3% | [14] 103% | [15] 102% | [16] 88.7% | [17] 99.3% | [18] 101% | [19] 95.1% | [20] 102%

COc1cc(C2C(C#N)=C(N)Oc3cc(O)ccc32)cc(OC)c1OC (stereo not given)
inactive: [1] 11.1% | [3] 43.5% | [4] 36.1% | [6] 50.4% | [9] 64.2% | [11] 30.1% | [13] 33.9% | [14] 44.9% | [15] 11.1% | [16] 21.5% | [17] 23% | [18] 38.4% | [19] 45.7% | [20] 58%
active: [2] 9.12% | [5] -9.12% | [7] 0.55% | [8] 4.64% | [10] -15.6% | [12] 2.42%

COc1ccc(-c2cc(-c3ccccc3)nc(SCCCC(=O)NO)n2)cc1
inactive: [11] 10.8% | [14] 10.6% | [20] 19.2%
active: [1] 1.16% | [2] 6.74% | [3] -9.2% | [4] -0.784% | [5] -40.8% | [6] -18.8% | [7] -39.6% | [8] 0.299% | [9] -3.3% | [10] -21.8% | [12] 5.87% | [13] -20.1% | [15] -24.5% | [16] 9.65% | [17] -57.8% | [18] -65.9% | [19] -65.4%
